TRPML1 ag: qHTS for Agonists of the Human Mucolipin Transient Receptor Potential 1 (TRPML1); 410,000 tested, 0.12% active; activation, % (no concentration beside the values); AID 624414, 2012; TRPML1-expressing cells, Ca2+ dye fluorescence, FDSS; in the data active = activation above about 50%; inconclusive = mostly about 30% to 49%
Target sequence (Q9GZU1 whole entry, looked up): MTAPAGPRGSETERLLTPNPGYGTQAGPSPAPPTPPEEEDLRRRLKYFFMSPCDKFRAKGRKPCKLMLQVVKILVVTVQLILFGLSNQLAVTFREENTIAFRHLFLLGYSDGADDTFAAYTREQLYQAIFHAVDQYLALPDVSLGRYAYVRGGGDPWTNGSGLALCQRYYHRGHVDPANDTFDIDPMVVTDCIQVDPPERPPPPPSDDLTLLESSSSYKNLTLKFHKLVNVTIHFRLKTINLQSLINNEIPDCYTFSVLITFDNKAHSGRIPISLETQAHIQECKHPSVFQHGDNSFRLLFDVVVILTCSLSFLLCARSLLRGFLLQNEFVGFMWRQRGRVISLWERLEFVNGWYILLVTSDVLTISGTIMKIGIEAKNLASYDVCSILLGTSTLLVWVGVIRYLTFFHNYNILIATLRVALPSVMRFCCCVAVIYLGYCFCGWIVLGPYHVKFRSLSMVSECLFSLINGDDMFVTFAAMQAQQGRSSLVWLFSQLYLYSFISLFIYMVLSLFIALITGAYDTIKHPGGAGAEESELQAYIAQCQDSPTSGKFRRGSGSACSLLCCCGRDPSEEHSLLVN
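Cells: TRPML1-DL, 1X Tet inducer, ~16 h at 37 degrees C/5% CO2. Dye: ABD Ca8 no-wash + quencher, 45-90 min RT. Read: 10 s baseline, compound add, 110 s agonist phase; 54-4 EC80 (4uM final), 110 s antagonist phase.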
TRPML1 inh: qHTS for Inhibitors of the Human Mucolipin Transient Receptor Potential 1 (TRPML1); 390,000 tested, 0.02% active; TRPML1-inducible cells, Ca2+ dye fluorescence, FDSS; active compounds read low; inhibition of EC80 agonist-evoked calcium signal; activity change, negative = inhibition, % (no concentration beside the values); in the data active = activity change below about -50%; inconclusive = between about -30% and that limit;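 also: stimulus is agonist 54-4 at its EC80 concentration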
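Calcium fluorescence in TRPML1-DL cells induced overnight with Tet: a 110 s read after compound pin addition, then a 110 s antagonist read after challenge with 54-4 at 4 uM final (EC80).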
Vif-APOBEC3G blk: qHTS for Inhibitors of Vif-A3G Interactions: qHTS. HeLa A3G-eYFP + Vif (tagged APOBEC3G with the HIV-1 protein that degrades it), YFP fluorescence, overnight. AID 602310, 2012. Potency, µM (titrated, usually from 46.1 µM), actives largely listed as inhibitors. 410,000 tested, 0.076% active; also: nearly all actives have a fitted effect of over 60% in size
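Read-out is eYFP fluorescence (Ex 488/Em 500-530) from Vif-expressing HeLa A3G-eYFP cells; more signal means A3G escaped Vif-mediated degradation. Cells plated overnight, compound pinned in, incubated overnight at 37 deg C.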
Vif-APOBEC3F blk: qHTS for Inhibitors of Vif-A3F Interactions: qHTS | 390,000 tested, 0.2% active | HeLa A3F-eYFP + Vif (tagged APOBEC3F with the HIV-1 protein that degrades it), YFP fluorescence increase | AID 602313, 2012 | Potency, µM (titrated, usually from 46.1 µM); also: nearly all actives have a fitted effect of over 65% in size
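HeLa cells stably expressing A3F-eYFP plus Vif, plated and incubated overnight at 37 deg C, then exposed to compounds overnight at 37 deg C. Blocked degradation read as raised yellow fluorescence (Ex 488/Em 500-530).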
PINK1 modulator: A Quantitative High throughput Screen to Identify Chemical Modulators of PINK1 Expression. PINK1 immunofluorescence, high-content cytometry, 24 h. Potency, µM (doses to about 76.6 µM), hits mostly activators. 410,000 tested, 0.2% active. AID 624263, 2012; active = well fitted activation curve with a large enough effect; inconclusive = small, poorly fitted or top-dose-only effect; cell line not stated here; also: nearly all actives have a fitted effect of over 65% in size
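Cells are seeded, rested 12 hours, then given compound at five concentrations or DMSO for 24 hours. After fixation, blocking and antibody staining, PINK1 amount and mitochondrial localization are scored; CCCP serves as control.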
Of the large screens only hits and unclear results are named; the others gave an inactive call. Sampled rows, rich in hits. Any-hit rate of the full collection: about 0.52%. Unless noted, calls follow the shape of the dose curve; as a rule, active = well fitted curve in the direction sought with a large enough effect; inconclusive = small, poorly fitted or top-dose-only effect, or another doubt; inactive = no such curve, though single readings can be large; an effect the other way counts as inactive or inconclusive.

CCc1ccc(NCc2cc3ccc(OC)cc3n(CC(=O)Nc3ccc(F)cc3F)c2=O)cc1	PINK1 modulator inconclusive
O=c1c(O)c(-c2cccs2)oc2ccc(Cl)cc12	TRPML1 ag 59, Vif-APOBEC3G blk inconclusive, Vif-APOBEC3F blk inconclusive
COc1ccc(-n2c(SC3CCOC3=O)nc3ccccc3c2=O)cc1OC (centres undefined)	PINK1 modulator 10µM
Cc1onc(-c2ccccc2)c1C(=O)NNC(=S)NC(=O)c1ccc(Br)cc1	TRPML1 ag inconclusive, PINK1 modulator inconclusive
Cc1ccc[n+](CC(=O)Nc2cc(C(F)(F)F)ccc2N2CCOCC2)c1	none
CCOC(=O)c1c(C)c(C(=O)Nc2ccc(N(C)C)cc2)c(C)n1CC	PINK1 modulator 11.2µM
CSc1ncccc1C(=O)OCC(=O)c1[nH]c(C)c(C(C)=O)c1C	none
CCN(CC)c1ccc2c(c1)OC(N)=C(C#N)C2c1cccnc1 (centres undefined)	TRPML1 ag 70, Vif-APOBEC3G blk inconclusive, Vif-APOBEC3F blk inconclusive
Cc1ccc(NC(=S)NNc2ncc(C(F)(F)F)cc2Cl)c(C)c1	none
Cc1ccc2nc(CC(O)(c3ccccc3)c3ccccc3)ccc2c1	none
CCN1C(=O)/C(=C/C=C2/SCCN2C)SC1=S	Vif-APOBEC3G blk inconclusive, Vif-APOBEC3F blk inconclusive
O=C1/C(=C\c2cc([N+](=O)[O-])ccc2O)SC(=S)N1Cc1ccc(Cl)cc1	TRPML1 ag inconclusive, Vif-APOBEC3G blk inconclusive, Vif-APOBEC3F blk 13µM, PINK1 modulator 14µM
CC(C)C[C@@H](CN1CCCC1CN1C(=S)NC[C@@H]1Cc1ccc(O)cc1)N1C[C@H](Cc2ccc(O)cc2)N(CCc2ccccc2)C1=S (some centres undefined)	none
Cc1ccc(O)c(C(=O)c2cc(C#N)c(=O)n(-c3nccs3)c2)c1	TRPML1 ag 62.8, Vif-APOBEC3G blk inconclusive, Vif-APOBEC3F blk inconclusive
O=C(Nc1ccc(Cl)cn1)c1cccc(S(=O)(=O)N2CCCCCC2)c1	Vif-APOBEC3G blk 20µM
CCOc1ccccc1CNc1ncnc2c1nc1n2CCCC1	none
COc1ccc(-c2cc(CCCC(=O)NCCc3ccccc3)no2)cc1	none
Cc1cc(N/N=C/c2c(O)ccc3ccccc23)nc(-c2ccccc2O)n1	Vif-APOBEC3G blk inconclusive, PINK1 modulator 44.7µM
CN(C)c1ccc(/C=C(/C(=O)c2ccc(Cl)cc2Cl)n2cncn2)cc1	TRPML1 ag inconclusive, Vif-APOBEC3G blk 12.6µM, Vif-APOBEC3F blk inconclusive
COc1ccc2nc(SCC(=O)N3CC(=O)Nc4ccccc43)c(C#N)cc2c1	Vif-APOBEC3G blk 10µM, Vif-APOBEC3F blk 22µM
CCOC(=O)c1c(-c2ccc(OC)cc2)csc1/N=C/C1=C(O)CCCC1=O	Vif-APOBEC3G blk 22µM, Vif-APOBEC3F blk 22µM, PINK1 modulator inconclusive
CN(C)c1ccc(/C=C/c2cnnc3ccccc23)cc1	Vif-APOBEC3G blk 8.9µM, PINK1 modulator inconclusive (no result: TRPML1 inh, Vif-APOBEC3F blk)
Cc1cc(N2CCCC2)ccc1/C=C1\NC(=S)N(C)C1=O	Vif-APOBEC3G blk inconclusive, Vif-APOBEC3F blk 6.3µM
Cc1cccc(NC(=O)CN2C(=O)S/C(=C\c3ccc(O)c([N+](=O)[O-])c3)C2=O)c1	none
Cc1ccc(NC(=O)c2ccc(NCCCN3CCC(C)CC3)c([N+](=O)[O-])c2)cc1F	Vif-APOBEC3F blk 10µM, PINK1 modulator inconclusive
COc1ccccc1NC(=O)/C(C#N)=C/C=C/c1ccco1	Vif-APOBEC3G blk inconclusive, Vif-APOBEC3F blk inconclusive, PINK1 modulator 2.82µM
CC(=O)NNC(=S)NC(=O)c1ccc(C)cc1	none
Cc1nonc1NC(=O)CSc1nc2c(C)cccc2cc1C#N	Vif-APOBEC3G blk inconclusive, Vif-APOBEC3F blk 7.94µM, PINK1 modulator 44.7µM
COc1ccc(N2C(=O)c3ccccc3NC2c2ccc(OC)c(COc3ccccn3)c2)cc1 (centres undefined)	none
CCSc1nnc(NC(=O)C(C)(C(F)(F)F)C(F)(F)F)s1	PINK1 modulator 25µM
Cn1cc(/C=C/c2cc[n+](C)cc2)c2cc(F)ccc21	Vif-APOBEC3G blk inconclusive, Vif-APOBEC3F blk inconclusive, PINK1 modulator 11µM
CCn1c(C(=O)N2CCC(C(=O)N3CCN(c4ccc(OC)cc4)CC3)CC2)cc2sccc21	none
CCN(CC)c1ccc(-c2nnc(SCC(=O)NCc3ccco3)n2C)cc1	none (no result: TRPML1 inh, Vif-APOBEC3F blk)
N#CC1=C(N)N2C(=C(C#N)C1c1cccc(Br)c1)Nc1ccccc12 (centres undefined)	Vif-APOBEC3F blk inconclusive, PINK1 modulator 3.2µM
COc1ccccc1N1CCN(C2CCCN(C(=O)c3cscn3)C2)CC1 (centres undefined)	none
O=[N+]([O-])c1ccc(/C=C/C2=NN(c3ccccc3)C(c3ccco3)C2)cc1 (centres undefined)	TRPML1 ag 60, PINK1 modulator inconclusive
O=c1c(O)c(-c2ccccc2)oc2ccccc12	none (no result: TRPML1 ag, TRPML1 inh)
COc1ccc(-n2c(SC3CCOC3=O)nc3ccccc3c2=O)cc1Cl (centres undefined)	none
CN(C)c1ccc(/C=C/C(=O)c2ccc(O)cc2)cc1	TRPML1 ag 87.0, Vif-APOBEC3G blk inconclusive, Vif-APOBEC3F blk 7.94µM
O=c1[nH]c(=O)n(Cc2ccco2)c2c1C(C(F)(F)F)(C(F)(F)F)N=C(c1ccc(F)cc1)N2	PINK1 modulator 13µM
COc1ccc2nc(SC)c(C#N)cc2c1	none
c1ccc2c(NC3CC3)nc(-c3ccoc3)nc2c1	none (no result: TRPML1 ag, TRPML1 inh, Vif-APOBEC3G blk, Vif-APOBEC3F blk)
c1ccc(-c2csc(CN3CCCCC3)n2)cc1	none
CC(Sc1nnc2ccccn12)C(N)=O (centres undefined)	none
Cn1nc(C(F)(F)F)c(CO)c1Sc1ccc(F)cc1	Vif-APOBEC3F blk inconclusive
COc1ccc2nc3sc(C(=O)Nc4cc(Cl)c(OC)cc4OC)cc3cc2c1	Vif-APOBEC3G blk inconclusive, Vif-APOBEC3F blk 7.08µM
O=c1[nH]ncc2c3ccccc3n(Cc3ccc(F)cc3)c12	none
CC1CCN(S(=O)(=O)c2cc(F)ccc2CN2C(=O)c3cccnc3C2=O)CC1	none
COc1cnn(-c2ccccc2)c(=O)c1N(C)C	PINK1 modulator 12.6µM
CCCCN(CCC(=O)O)c1ccc(/C=C/c2ccnc3ccccc23)cc1	TRPML1 ag 99, Vif-APOBEC3G blk inconclusive (no result: TRPML1 inh, Vif-APOBEC3F blk, PINK1 modulator)
CC(=O)c1ccc(NC(=O)Nc2ccc([N+](=O)[O-])cc2)cc1	none
Cc1cc2c(N=O)c(NO)ccc2[nH]1	Vif-APOBEC3G blk 5.6µM, Vif-APOBEC3F blk inconclusive
Cc1ccc(NC(=O)c2ccc(NCc3ccco3)c([N+](=O)[O-])c2)cc1Cl	Vif-APOBEC3G blk inconclusive, Vif-APOBEC3F blk 8.91µM, PINK1 modulator inconclusive
NC(=O)C1(N2CCCCC2)CCN(C(=O)Nc2ccc(F)cc2)CC1	none
CCCCCCCCCCCCCCCC[n+]1ccc(CC(O)c2c(C)[nH]c3ccccc23)c2ccccc21 (centres undefined)	none (no result: TRPML1 inh, Vif-APOBEC3F blk, PINK1 modulator)
COc1cc(/C=C(\C#N)c2nc3ccc(C)cc3[nH]2)ccc1OC(C)C	Vif-APOBEC3F blk 25.1µM

High-throughput results deposited in PubChem BioAssay by National Center for Advancing Translational Sciences (NCATS).
